According to PubChem BioAssay (Tox21):
Unmarked numbers belong to inactive results. A call without a number means that no potency is given here. Calls of active or inactive are those of the source. The call rests on the fitted dose curve; in most records, active means well fitted curve in the direction sought with a large enough effect in the repeat runs; inconclusive means weak or mixed curves; inactive means flat fitted curve, though single readings scatter.

Assay: qHTS assay to test for compound auto fluorescence at 590 nm (red) in HepG2 cell free culture (AID 720684)
Details: cell-free medium autofluorescence, red 540/590 nm; series mostly up to 91.3 µM
Source text: U.S. Tox21 Program National Center for Advancing Translational Sciences [NCATS] NIH Chemical Genomics Center [NCGC] U.S. Environmental Protection Agency [EPA] National Institutes of Environmental Health Sciences [NIEHS] National Toxicology Program [NTP] U.S. Food and Drug Administration [FDA] Tox21 Assay Overview: Compound auto fluorescence often interferes with screening of the compound library against various biological targets and signaling pathways. Some of these compounds may have fluorophoric properties. Such properties may interfere with the assay outputs resulting in false positives and/or negatives. To decrease such complications and ensure the compound activities are relevant in terms of biological response, the Tox21 10K compound library was screened for auto fluorescence. From the fluorophores used as reporter signals in our screening assays, the auto fluorescence equivalencies of compounds against three fluorophores have been evaluated: Triamterene, Fluorescein and Rose Bengal sodium for blue, green and red fluorescence, respectively. The fluorescence intensities were measured using Excitation/Emission wavelengths at 405/460nm, 485/535nm and 540/590nm for blue, green and red labels, respectively. This assay includes the red fluorescence data.
Tox21 Assay Protocol Summary: 5 uL of culture medium (MEM containing 10% FBS) per well was dispensed into black wall/clear bottom 1536-well plates using a Multidrop Combi Dispenser (ThermoFisher Scientific, Waltham, MA). After 23 nL compound or DMSO vehicle was transferred into assay plate by a pintool work station (Kalypsys, San Diego, CA), fluorescence intensities in the assay plates were measured by an Envision (PerkinElmer, Shelton, CT) plate reader using three labels for measuring blue, green and red fluorescence at […] 460, 535 and 590nm respectively.
With O=C(O)CCN(C1(C(=O)NO)CCCC1)S(=O)(=O)c1ccc(Oc2ccc(F)cc2)cc1 the Potency was “inactive”.
In the case of CCO[C@@H]1O[C@H](C(COCc2ccccc2)OCc2ccccc2)[C@H](OCc2ccccc2)[C@H]1O (stereo not given in full), the fluorescence, % of Rose Bengal was -0.0599% [at 18.6 µM].
For Cc1cccc2cccnc12, the Potency was “inactive”.
In the case of CCC(=O)C(=O)CC, the Potency was “inactive”.
In the case of COC(=O)Nc1nc2ccc(C(=O)c3ccccc3)cc2[nH]1, the fluorescence, % of Rose Bengal was 0.103% [at 18.6 µM].
In the case of O=C(O)c1cc(=O)c2ccccc2o1, the Potency was “inactive”.
With O=c1c(O)c(-c2ccc(O)cc2O)oc2cc(O)cc(O)c12 the Potency was “inactive”.
With CCC(C)(CCC(C)C)C(=O)[O][Sn]([CH3])([CH3])[O]C(=O)C(C)(CC)CCC(C)C (stereo not given) the Potency was “inactive”.
Compound O=C(O)c1cc(-c2ccc(F)cc2F)ccc1O has a fluorescence, % of Rose Bengal of -0.0804% [at 18.6 µM].
For CCCCCCCCCCC[C@@H](C[C@@H]1OC(=O)[C@H]1CCCCCC)OC(=O)[C@H](CC(C)C)NC=O, the Potency was “inactive”.
In the case of CC(C)CCOC(=O)/C=C/c1ccccc1, the Potency was “inactive”.
In the case of Oc1ccccc1O, the Potency was “inactive”.
In the case of CC1(C)[C@@H](O)CC[C@]2(C)[C@H]3C(=O)C=C4[C@@H]5C[C@@](C)(C(=O)O)CC[C@]5(C)CC[C@@]4(C)[C@]3(C)CC[C@@H]12, the Potency was “inactive”.
For S=c1nccc[nH]1, the Potency was “inactive”.
In the case of Cc1cc(=O)oc2cc(O)cc(O)c12, the Potency was “inactive”.
For CC(C(=O)O)c1ccc2c(c1)[nH]c1ccc(Cl)cc12 (stereo not given), the Potency was “inactive”.
For CCCC(=O)OCCc1ccccc1, the Potency was “inactive”.
Compound Cc1cc(C(C)(C)C)cc(C)c1CC1=NCCN1 has a fluorescence, % of Rose Bengal of -0.207% [at 18.6 µM].
For ClCCl, the Potency was “inactive”.
In the case of c1cnccn1, the Potency was “inactive”.
Work on CCCCC(CC)CN1CN(CC(CC)CCCC)CC(C)(N)C1 (stereo not given) yielded a fluorescence, % of Rose Bengal of 0.0615% [at 18.6 µM].
For CCCCCCC1CCCC(=O)O1 (stereo not given), the Potency was “inactive”.
For CCCNCCC, the Potency was “inactive”.
With CCCCCCCCCCCCCC[N+](C)(C)C the Potency was “inactive”.
For c1ccc(SSc2ccccc2)cc1, the Potency was “inactive”.
With Nc1ccc(C(=O)O)c(O)c1 the Potency was “inactive”.
In the case of O=C(O)c1cc(N=Nc2ccc([N+](=O)[O-])cc2)ccc1O, the Potency was “inactive”.
With CC1=CCC(=C(C)C)CC1 the Potency was “inactive”.
For Cc1nc2n(c(=O)c1CCN1CCC(c3noc4cc(F)ccc34)CC1)CCCC2, the Potency was “inactive”.
With CN1CCN2c3ccccc3Cc3ccccc3C2C1 (stereo not given) the Potency was “inactive”.
For CCCC(=O)OC(C)(C)Cc1ccccc1, the Potency was “inactive”.
For C=C(CC)C(=O)c1ccc(OCC(=O)O)c(Cl)c1Cl, the Potency was “inactive”.
In the case of CCCCCC(C)OC(=O)COc1ccc(Cl)c2cccnc12 (stereo not given), the Potency was “inactive”.
In the case of FC(F)(F)c1cccc(Cl)c1, the Potency was “inactive”.
In the case of C=CC(=O)OCCOC(=O)C=C, the Potency was “inactive”.
In the case of O=S(=O)(O)c1ccc(Nc2nc(Nc3ccc(/C=C/c4ccc(Nc5nc(Nc6ccc(S(=O)(=O)O)cc6)nc(N(CCO)CCO)n5)cc4S(=O)(=O)O)c(S(=O)(=O)O)c3)nc(N(CCO)CCO)n2)cc1, the Potency was “inactive”.
In the case of C=C(C)C(=O)OCCCCCCCCCC, the Potency was “inactive”.
With NC(=O)c1cccc([N+](=O)[O-])c1 the Potency was “inactive”.
For CC1(C)CCC[C@]2(C)[C@H]3CC(=O)O[C@]3(C)CC[C@@H]12, the Potency was “inactive”.
With O=C(O)c1cccc(C(F)(F)F)c1 the Potency was “inactive”.
